# Values without a mark were called inactive. Activity calls are given as the source filed them. Rule as the data show it: active = inhibition above about 50%; inactive = the rest.
# Molecular target: Vascular endothelial growth factor receptor 2 (Homo sapiens) (UniProt P35968)
# Assay: VEGFR2 inhibitors, primary assay, biochemical, Homo sapiens, LANCE Ultra TR-FRET, NPC library (AID 1117353)
# Conditions: LANCE Ultra TR-FRET kinase assay; at 20 µM (top of the series)
# Vascular endothelial growth factor receptor 2 (Homo sapiens), sequence (P35968 whole entry, looked up): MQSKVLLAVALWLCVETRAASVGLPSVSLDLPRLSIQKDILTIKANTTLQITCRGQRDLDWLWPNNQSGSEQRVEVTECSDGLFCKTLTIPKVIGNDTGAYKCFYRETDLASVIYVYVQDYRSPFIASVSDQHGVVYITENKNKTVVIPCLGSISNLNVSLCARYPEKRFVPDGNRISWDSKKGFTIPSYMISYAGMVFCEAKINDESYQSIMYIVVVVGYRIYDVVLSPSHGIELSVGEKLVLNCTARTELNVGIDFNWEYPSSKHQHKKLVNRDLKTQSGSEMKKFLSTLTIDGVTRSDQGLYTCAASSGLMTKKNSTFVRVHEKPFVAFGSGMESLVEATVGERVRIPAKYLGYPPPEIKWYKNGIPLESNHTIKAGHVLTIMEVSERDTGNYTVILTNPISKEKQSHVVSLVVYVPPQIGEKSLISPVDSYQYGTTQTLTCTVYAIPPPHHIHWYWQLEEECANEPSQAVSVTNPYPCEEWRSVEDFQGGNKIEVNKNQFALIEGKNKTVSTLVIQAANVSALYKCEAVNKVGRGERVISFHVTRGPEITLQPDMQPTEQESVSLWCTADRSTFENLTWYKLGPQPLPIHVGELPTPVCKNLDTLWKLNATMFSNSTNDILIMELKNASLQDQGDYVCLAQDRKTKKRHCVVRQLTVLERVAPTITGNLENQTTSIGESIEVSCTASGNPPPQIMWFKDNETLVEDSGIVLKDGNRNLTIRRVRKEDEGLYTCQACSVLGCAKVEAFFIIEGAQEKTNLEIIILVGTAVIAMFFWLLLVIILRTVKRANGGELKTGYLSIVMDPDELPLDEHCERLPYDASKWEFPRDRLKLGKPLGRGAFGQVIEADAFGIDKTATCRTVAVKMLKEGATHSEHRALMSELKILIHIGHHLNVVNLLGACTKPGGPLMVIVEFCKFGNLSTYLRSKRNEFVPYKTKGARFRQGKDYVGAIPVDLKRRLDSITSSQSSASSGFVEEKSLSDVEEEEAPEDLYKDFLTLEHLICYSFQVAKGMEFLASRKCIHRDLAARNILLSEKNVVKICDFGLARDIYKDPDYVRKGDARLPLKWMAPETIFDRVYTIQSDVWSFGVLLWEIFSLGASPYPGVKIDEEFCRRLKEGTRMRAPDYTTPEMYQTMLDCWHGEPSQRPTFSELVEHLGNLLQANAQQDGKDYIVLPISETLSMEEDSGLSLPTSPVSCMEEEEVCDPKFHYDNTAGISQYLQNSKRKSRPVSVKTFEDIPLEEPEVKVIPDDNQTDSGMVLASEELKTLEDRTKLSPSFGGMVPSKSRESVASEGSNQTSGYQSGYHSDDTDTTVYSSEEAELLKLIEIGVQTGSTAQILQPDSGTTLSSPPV
row,Structure (SMILES),inhibition
1,COC(=O)[C@H]1[C@H]2C[C@@H]3c4[nH]c5cc(OC)ccc5c4CCN3C[C@H]2C[C@@H](OC(=O)/C=C/c2ccc(O)c(OC)c2)[C@@H]1OC,16.4%
2,Cc1ccccc1C(=O)Nc1ccc(C(=O)N2CCCC(N(C)C)c3ccccc32)cc1 (stereo not drawn),41.5%
3,COCc1c(C(C)C)nc(C(C)C)c(/C=C/[C@@H](O)C[C@@H](O)CC(=O)O)c1-c1ccc(F)cc1,31.8%
4,CCCCCCCCCCCCCCCCCCNC(=O)OC1CCN(C(=O)OC[C@H](COC(=O)N(Cc2cccc[n+]2CC)C(=O)c2ccccc2OC)OC)CC1,-459%
5,CSc1ccc2c(c1)C(N1CCN(C)CC1)Cc1ccccc1S2 (stereo not drawn),-11.8%
6,COC(=O)Nc1nc2ccc(C(=O)C3CC3)cc2[nH]1,69.1% (active)
7,COC(=O)Nc1nc2ccc(Sc3ccccc3)cc2[nH]1,6%
8,CCCCC1C(=O)N(c2ccccc2)N(c2ccc(O)cc2)C1=O (stereo not drawn),29.1%
9,Cc1cc2c(C(C)C)c(O)c(O)c(C=O)c2c(O)c1-c1c(C)cc2c(C(C)C)c(O)c(O)c(C=O)c2c1O,-2.11%
10,Nc1ccc2cc3ccc(N)cc3nc2c1,-25.5%
11,O=C(NOCC1CC1)c1ccc(F)c(F)c1Nc1ccc(I)cc1Cl,12.4%
12,Cc1nc(N)nc(N)c1-c1ccc(Cl)c(Cl)c1,-0.1%
13,CCC1=C[C@@H]2CN(C1)Cc1c([nH]c3ccccc13)[C@@](C(=O)OC)(c1cc3c(cc1OC)N(C)[C@H]1[C@@](O)(C(=O)OC)[C@H](OC(C)=O)[C@]4(CC)C=CCN5CC[C@]31[C@@H]54)C2,-20.3%
